Measured values reported in PubChem BioAssay (NCI).
The panel holds about 83,000 compounds, 20% with a hit somewhere; the sample as a whole holds those more often.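 Growth was measured after 48 h exposure to one concentration of compound in 96-well plates. Values under 10 count as active.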 Values without a mark were called inactive. The source made the active and inactive calls.

Tests used:
Assay in all cases: NCI-60 one-dose screen, 48 h (100 = growth as untreated, 0 = no growth, -100 = all killed)
Conditions in all cases: 10 µM unless noted
[1] = tested on: T-47D breast
[2] = tested on: BT-549 breast
[3] = tested on: MDA-MB-435 melanoma
[4] = tested on: SW-620 colon
[5] = tested on: MCF7 breast
[6] = tested on: HCT-116 colon
[7] = tested on: HCC-2998 colon
[8] = tested on: KM12 colon

CCN1C(=O)N(CC)C2Nn3c(s/c(=C\c4ccc([N+](=O)[O-])cc4)c3=O)=NC21 (configuration not stated) was tested, and the growth [1] was 40.2%, the growth [2] was 95.2% and the growth [3] was 61.9%. It also gave a growth [4] of 60.2%, a growth [5] of 11% and a growth [6] of 18.2%. It also gave a growth [7] of 101% and a growth [8] of 97.8%.
In the case of COc1cccc2c(=O)c3c(sc12)c(N1CCNCC1)nc1ccccc13, the growth [1] is reported as 85.5%, the growth [2] is reported as 97.6% and the growth [3] is reported as 54.7%. For the same molecule, the growth [4] was -39.2% (active), the growth [5] was 53.2% and the growth [6] was -52.4% (active). The growth [7] was 11.1% and the growth [8] was 46.3%.
In the case of CCOc1ccc2nc(SCc3nc4n(n3)S(=O)(=O)c3ccccc3N4C)sc2c1, the growth [1] is reported as 45.2%, the growth [2] is reported as -10.6% (active) and the growth [3] is reported as 60.8%. For the same molecule, the growth [4] was 14%, the growth [5] was 47.3% and the growth [6] was 19.1%. For the same molecule, the growth [7] was 28.5% and the growth [8] was 7.52% (active).
Cc1c(C(=O)N[C@@H](Cc2ccccc2)C(=O)C(=O)NCc2ccc(F)cc2)[nH]c2ccccc2c1=O was tested, and the growth [1] was 103%, the growth [2] was 110% and the growth [3] was 101%. The growth [4] was 97.5%, the growth [5] was 91.2% and the growth [6] was 99.9%. It also gave a growth [7] of 93.8% and a growth [8] of 101%.
Work on CC(=O)O.CN1[CH-]N(Cc2ccc(C#N)cc2)c2ccccc21.[Ag+] yielded a growth [1] of 69.7%, a growth [2] of 102% and a growth [3] of 106%. The growth [4] was 57.9%, the growth [5] was 97% and the growth [6] was 105%. The growth [7] was 113% and the growth [8] was 86.9%.
For COc1cc2cc(Oc3ccc(NC(=O)Nc4cc(C(F)(F)F)cc(C(F)(F)F)c4)cc3)c(C)nc2cc1OCCN1CCOCC1, the growth [1] was 26.1%, the growth [2] was 68.1% and the growth [3] was 22.3%. The growth [4] was 20.3%, the growth [5] was 7.15% (active) and the growth [6] was 10.3%. For the same molecule, the growth [7] was 38.6% and the growth [8] was 13.3%.
NCCOc1ncccc1/C=C1\C2C=CC=CC2C2C=CC(F)=CC12 (configuration not stated) showed a growth [1] of 33.1%, a growth [2] of 84.7% and a growth [3] of 63.4%. It also gave a growth [4] of 13.3%, a growth [5] of 11.8% and a growth [6] of 22.2%. For the same molecule, the growth [7] was 4.37% (active) and the growth [8] was 29%.
For C=CCNc1ccc2c3c(cccc13)C(=O)N(N1C(=O)c3cccc4cccc(c34)C1=O)C2=O, the growth [1] was 96.5%, the growth [2] was 105% and the growth [3] was 101%. For the same molecule, the growth [4] was 108%, the growth [5] was 87.4% and the growth [6] was 99.6%. For the same molecule, the growth [7] was 107% and the growth [8] was 105%.
COc1ccc2cc(C(C)C(=O)Nc3ccc(-c4n[nH]c(=S)n4C4CCCCC4)cc3)ccc2c1 (configuration not stated) was tested, and the growth [1] was 69.7%, the growth [2] was 90.9% and the growth [3] was 62.4%. It also gave a growth [4] of 92.2%, a growth [5] of 48.3% and a growth [6] of 48.6%. The growth [7] was 70.5% and the growth [8] was 55.9%.
O=c1c2cc(F)ccc2sc2c(N3CCCCC3)nc3ccccc3c12 showed a growth [1] of 105%, a growth [2] of 90.3% and a growth [3] of 107%. It also gave a growth [4] of 104%, a growth [5] of 95.8% and a growth [6] of 90.9%. It also gave a growth [7] of 101% and a growth [8] of 105%.
Work on COc1ccc(C2C(N)=NNC2c2cccc(O)c2)cc1 (configuration not stated) yielded a growth [1] of 101%, a growth [2] of 87.5% and a growth [3] of 100%. For the same molecule, the growth [4] was 109%, the growth [5] was 96.6% and the growth [6] was 104%. It also gave a growth [7] of 122% and a growth [8] of 92.8%.
Work on Cc1ccc(S(=O)(=O)Oc2ccc(NC(=O)c3ccc(Cl)cc3)cc2)cc1 yielded a growth [1] of 98.1%, a growth [2] of 90.8% and a growth [3] of 105%. It also gave a growth [4] of 103%, a growth [5] of 91.8% and a growth [6] of 81%. For the same molecule, the growth [7] was 104% and the growth [8] was 103%.
With COc1cc(C(=O)N2N=C(c3ccc(S(C)(=O)=O)cc3)CC2c2ccco2)cc(OC)c1OC (configuration not stated) the growth [1] was 59.3%, the growth [2] was 48.5% and the growth [3] was 6.67% (active). The growth [4] was 42.3%, the growth [5] was 37% and the growth [6] was 50.6%. For the same molecule, the growth [7] was 59.9% and the growth [8] was 49.7%.
CN1CCN(c2ccc(-c3cc4c(Nc5ccc(F)c(Cl)c5)ncnn4c3)cn2)CC1 was tested, and the growth [1] was 96.2%, the growth [2] was 105% and the growth [3] was 96.1%. The growth [4] was 40.4%, the growth [5] was 77.4% and the growth [6] was 1.89% (active). For the same molecule, the growth [7] was 98.6% and the growth [8] was 93.7%.
Work on CC(=O)OC[C@H]1OC(Sc2sc(C(=O)c3ccc(Cl)cc3)c(N)c2-c2nc3ccccc3s2)[C@H](OC(C)=O)[C@@H](OC(C)=O)[C@@H]1OC(C)=O (some centres not stated) yielded a growth [1] of 89.5%, a growth [2] of 98.5% and a growth [3] of 96.5%. For the same molecule, the growth [4] was 82.7%, the growth [5] was 82.1% and the growth [6] was 50.8%. For the same molecule, the growth [7] was 109% and the growth [8] was 89.3%.
COc1ccccc1/C=C1\Oc2cc(OCCN3CCC(Cc4ccccc4)CC3)ccc2C1=O showed a growth [1] of 85.8%, a growth [2] of 85.4% and a growth [3] of 91.1%. The growth [4] was 69.1%, the growth [5] was 80.1% and the growth [6] was 73.9%. For the same molecule, the growth [7] was 37.9% and the growth [8] was 91.7%.
COc1cc(C(=O)/C=C/c2ccc(OCCCCCC[P+](c3ccccc3)(c3ccccc3)c3ccccc3)cc2)cc(OC)c1OC was tested, and the growth [1] was -21.5% (active), the growth [2] was -47.6% (active) and the growth [3] was -58.9% (active). The growth [4] was -80.4% (active), the growth [5] was -68.1% (active) and the growth [6] was -77.3% (active). For the same molecule, the growth [7] was -20.3% (active) and the growth [8] was -86.8% (active).
For Cc1nc(/N=C(\N)NC(=O)Nc2cccc(Cl)c2)sc1C, the growth [1] was 73.5%, the growth [2] was 71.7% and the growth [3] was -13.5% (active). For the same molecule, the growth [4] was 38.2%, the growth [5] was 35.9% and the growth [6] was 66.4%. The growth [7] was 78.2% and the growth [8] was 41.6%.
Molecule CCCCN(C)N=Nc1ccc(C(N)=O)cc1 has a growth [1] of 113%, a growth [2] of 112% and a growth [3] of 84.5%. The growth [4] was 104%, the growth [5] was 94% and the growth [6] was 107%. It also gave a growth [7] of 101% and a growth [8] of 107%.
Cc1ccc2sc3c(NCCN)nc4ccccc4c3c(=O)c2c1 showed a growth [1] of 65.6%, a growth [2] of 88.1% and a growth [3] of 46.2%. For the same molecule, the growth [4] was -61.9% (active), the growth [5] was 47.9% and the growth [6] was 7.89% (active). The growth [7] was -33% (active) and the growth [8] was 14.1%.
CCOC(=O)c1c2c(n(-c3ccc(C#N)cc3)c1-c1ccccc1)C=CCC2 gave a growth [1] of 72.6%, a growth [2] of 97.8% and a growth [3] of 95.3%. The growth [4] was 96.9%, the growth [5] was 76.4% and the growth [6] was 66.2%. For the same molecule, the growth [7] was 90.5% and the growth [8] was 91.8%.
Oc1ccc(CCl)c2cccnc12 showed a growth [1] of 30.3%, a growth [2] of 66.7% and a growth [3] of 84.8%. The growth [4] was 41.5%, the growth [5] was 5.57% (active) and the growth [6] was 15.4%. It also gave a growth [7] of 91.3% and a growth [8] of 82%.
CCOC(=O)/C(C#N)=C\Nc1ccc2ncnc(Nc3ccc(Cl)cc3Cl)c2c1 gave a growth [1] of 58.6%, a growth [2] of 89.6% and a growth [3] of 75.7%. It also gave a growth [4] of 100%, a growth [5] of 87.6% and a growth [6] of 92.9%. It also gave a growth [7] of 119% and a growth [8] of 79.1%.
COc1ccc(N2C(=O)C(Oc3ccccc3)C2c2ccc(C)cc2)cc1 (configuration not stated) gave a growth [1] of 96.9%, a growth [2] of 99.3% and a growth [3] of 98.7%. It also gave a growth [4] of 94.8%, a growth [5] of 96.3% and a growth [6] of 95.5%. It also gave a growth [7] of 97.7% and a growth [8] of 96.2%.
For COc1cc(C(=O)c2cc(C)c3[nH]c4ccc(O)cc4c3c2C)cc(OC)c1OC, the growth [1] was 38.5%, the growth [2] was -1.57% (active) and the growth [3] was -6.06% (active). For the same molecule, the growth [4] was 31.2%, the growth [5] was 11% and the growth [6] was -5.93% (active). The growth [7] was 20.6% and the growth [8] was 4.49% (active).
For COc1ccc2c(c1)c(-c1ccc(-c3cn(C)c4ccc(OC)cc34)o1)cn2C, the growth [1] was -14% (active), the growth [2] was 1.95% (active) and the growth [3] was 89.5%. For the same molecule, the growth [4] was 38%, the growth [5] was 65.4% and the growth [6] was 68.6%. It also gave a growth [7] of 30.1% and a growth [8] of 22.7%.
In the case of COc1ccc(/C=N/Nc2cc(=O)[nH]c3ccc(C)cc23)cc1, the growth [1] is reported as 70.7%, the growth [2] is reported as 88.3% and the growth [3] is reported as 102%. The growth [4] was 96.8%, the growth [5] was 78.1% and the growth [6] was 83.1%. For the same molecule, the growth [7] was 99.2% and the growth [8] was 105%.
CCOC(=O)c1cn2ncnc(Oc3ccc(NC(=O)NCCN4CCOCC4)c(Cl)c3)c2c1C gave a growth [1] of 80.6%, a growth [2] of 96.5% and a growth [3] of 97.3%. The growth [4] was 94.1%, the growth [5] was 88.5% and the growth [6] was 94.7%. It also gave a growth [7] of 110% and a growth [8] of 103%.
Work on CN1C(=C2C(=O)OC(C)(C)OC2=O)CCC1C(=O)NCc1ccc(Cl)cc1Cl (configuration not stated) yielded a growth [1] of 97.4%, a growth [2] of 107% and a growth [3] of 109%. It also gave a growth [4] of 104%, a growth [5] of 98.3% and a growth [6] of 88.3%. For the same molecule, the growth [7] was 96.5% and the growth [8] was 98.5%.
